The text below walks through data of PubChem BioAssay (NCATS).

For assay [1], the target named is Bile acid receptor (Homo sapiens) (UniProt Q96RI1). In words: qHTS assay for small molecule agonists of farnesoid X receptor signaling (AID 588527).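 Also: series mostly up to about 77 µM; 0% = vehicle basal and 100% = reference agonist.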 As to conditions: HEK293T FXR-UAS-bla, beta-lactamase ratio, 16 h; activation: stronger effect = higher value. The gist of the method:
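FXR-UAS-bla HEK293T cells (10% dialyzed FBS) preincubated 5-7 h at 37 C, then compounds at up to 92 uM for 16 h at 37 C. CCF4 beta-lactamase read-out after 2 h RT. Normalized to chenodeoxycholic acid (100 uM) and DMSO; Hill fit gave EC50 and efficacy.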
A general note: qHTS replaces the single test concentration by a dilution series.

In assay [2] the target is Peroxisome proliferator-activated receptor delta (Homo sapiens) (UniProt Q03181). In words: qHTS assay for small molecule agonists of peroxisome proliferator-activated receptor delta signaling (AID 588534).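 Also: 0% = DMSO basal wells and 100% = positive control agonist at 10 µM.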 An outline of the steps:
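Titration series tested in agonist mode on beta-lactamase reporter cells; 18 hrs at 37 C after a 5 hr pre-incubation. Readout: CCF4 fluorescence, 2 hrs RT. Hill equation gives EC50 and maximal response.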

Values joined by “and” are separate entries in the source; they are usually repeats but may differ in a detail not shown here. Equal entries are not always repeated. Results filed as inconclusive are left out. Values without a mark were called inactive. Active and inactive are the calls of the source. Calls follow the shape of the full dose curve.

Bile acid receptor (Homo sapiens), sequence (Q96RI1 whole entry, looked up): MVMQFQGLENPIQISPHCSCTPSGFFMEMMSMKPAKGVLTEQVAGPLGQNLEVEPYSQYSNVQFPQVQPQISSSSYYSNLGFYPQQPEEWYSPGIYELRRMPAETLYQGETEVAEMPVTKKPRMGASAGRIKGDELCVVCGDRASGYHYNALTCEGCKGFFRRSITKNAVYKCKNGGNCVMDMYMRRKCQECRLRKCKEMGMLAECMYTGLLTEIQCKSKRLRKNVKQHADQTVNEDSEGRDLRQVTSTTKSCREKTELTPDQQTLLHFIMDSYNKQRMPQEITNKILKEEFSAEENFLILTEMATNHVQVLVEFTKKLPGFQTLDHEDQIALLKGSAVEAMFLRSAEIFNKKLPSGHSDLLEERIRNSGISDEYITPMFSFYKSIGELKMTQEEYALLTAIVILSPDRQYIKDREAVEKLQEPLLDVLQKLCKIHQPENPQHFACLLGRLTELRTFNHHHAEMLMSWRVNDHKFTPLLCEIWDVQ
Peroxisome proliferator-activated receptor delta (Homo sapiens), sequence (Q03181 whole entry, looked up): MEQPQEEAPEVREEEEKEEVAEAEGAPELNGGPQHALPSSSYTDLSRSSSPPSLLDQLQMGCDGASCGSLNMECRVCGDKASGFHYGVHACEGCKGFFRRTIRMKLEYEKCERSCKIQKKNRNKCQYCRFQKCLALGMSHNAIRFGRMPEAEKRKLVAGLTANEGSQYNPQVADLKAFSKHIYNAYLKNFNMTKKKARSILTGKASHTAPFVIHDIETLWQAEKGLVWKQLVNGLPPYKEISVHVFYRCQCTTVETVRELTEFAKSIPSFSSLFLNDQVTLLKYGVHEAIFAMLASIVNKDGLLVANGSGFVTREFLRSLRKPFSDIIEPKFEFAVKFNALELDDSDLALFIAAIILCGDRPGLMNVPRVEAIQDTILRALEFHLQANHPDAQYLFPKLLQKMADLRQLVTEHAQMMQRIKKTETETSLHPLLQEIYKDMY

In the case of `Nc1cnn([C@@H]2O[C@H](CO)[C@@H](O)[C@H]2O)c(=O)n1`, in assay [1], the activation was -2.94%. In assay [2], the result was inactive.

For the compound `CC(Cl)(Cl)C(=O)OCCOc1cc(Cl)c(Cl)cc1Cl`, the activation in assay [1] is 0.229%. The call in assay [2] was inactive.

Turning to `OCc1cccc(Oc2ccccc2)c1`, in assay [1], the activation was -0.998%. The outcome in assay [2] was inactive.

With `CCCCCCCCC1CO1` (stereo unspecified), in assay [1], the activation is 0.755%. Moreover, the call in assay [2] was inactive.

With `O=[N+]([O-])c1ccc2nc[nH]c2c1`, the activation in assay [1] is -1.7%. Besides, in assay [2], the compound was called inactive.

In the case of `O=[N+]([O-])c1ccc(NCCO)c(OCCO)c1`, the activation in assay [1] is -1.27%. Besides, the call in assay [2] was inactive.

Take `CCNc1nc(NC(C)CC)nc(OC)n1` (stereo unspecified): the activation in assay [1] is -1.27%. Moreover, in assay [2], the compound was called inactive.

For the compound `CCCCC/C=C\C/C=C\CCCCCCCC(=O)O`, in assay [1], the activation was -2.08% and -1.01%. For the same compound, the call in assay [2] was inactive.

`Cc1c(C(=O)O)c(O)cc2c1C(=O)c1c(O)c([C@H]3O[C@H](CO)[C@@H](O)[C@H](O)[C@H]3O)c(O)c(O)c1C2=O`: the activation in assay [1] was -1.49%. In addition, in assay [2], the compound was classed as inactive.

`CCC(C)(C)OC`: the activation in assay [1] was 0.74%. Also, in assay [2], the outcome was inactive.

Turning to `Clc1ccccn1`, the activation in assay [1] was -2.48%. Moreover, in assay [2], the compound was classed as inactive.

Take `CC1=CC(=O)NS(=O)(=O)O1`: the activation in assay [1] was 1.83% and 0.839%. Moreover, the compound was called inactive in assay [2].

For the compound `CCCCCO`, the activation in assay [1] is -1.91%. Moreover, the compound was classed as inactive in assay [2].

On to `Cn1sccc1=O`, for which the activation in assay [1] is 1.01%. Further, in assay [2], the call was inactive.

For `IC(I)I`, in assay [1], the activation is 0.284% and 0.834%. Further, in assay [2], the result was inactive.

With `C[Si](C)(C)O[Si](C)(C)C`, the activation in assay [1] is -0.871%. Also, the outcome in assay [2] was inactive.

Regarding `CC(C)=CCC/C(C)=C\CO`, the activation in assay [1] is -0.74%. In assay [2], the outcome was inactive.

In the case of `C=CC(=O)OCCOCCOCCOCCOC(=O)C=C`, the activation in assay [1] was 26.3%. Further, the outcome in assay [2] was inactive.

For `Cc1ccc(N=Nc2c(O)ccc3ccccc23)c(C)c1`, the activation in assay [1] was -0.864%. For the same compound, in assay [2], the call was inactive.

As for `CCCCCCCCCCCCO`, the activation in assay [1] was -2.63%. The outcome in assay [2] was inactive.

Take `O=Cc1cccc(Br)c1`: the activation in assay [1] was -4.69%. The compound was called inactive in assay [2].

For the compound `O=C1OC(=O)c2ccccc21`, in assay [1], the activation is 1.95%. For the same compound, the call in assay [2] was inactive.

Consider `CCCCOCCO`, for which the activation in assay [1] is -0.315% and -0.896% and 3.38%. For the same compound, the result in assay [2] was inactive.

On to `Cc1cccc([N+](=O)[O-])c1C(=O)O`, for which the activation in assay [1] is -1.22%. Besides, in assay [2], the compound was classed as inactive.

Take `CC(C)CCCCCCc1ccc(O)cc1`: the activation in assay [1] was 6.07%. The call in assay [2] was inactive.

On to `CCNc1cc(O)ccc1C`, for which the activation in assay [1] was 2%. In addition, in assay [2], the compound was classed as inactive.

Turning to `Cc1ccc(Cl)cc1N`, the activation in assay [1] is -2.98%. The compound was called inactive in assay [2].

For the compound `C[Si](Cl)(Cl)c1ccccc1`, the activation in assay [1] was 0.0023%. In assay [2], the result was inactive.

On to `COc1nc(C)nc(NC(=O)NS(=O)(=O)c2ccccc2OCCCl)n1`, for which the activation in assay [1] is -2.13%. In addition, in assay [2], the outcome was inactive.

For the compound `C[Si]1(C)O[Si](C)(C)O[Si](C)(C)O1`, the activation in assay [1] is -0.282%. Further, the compound was classed as inactive in assay [2].

For `OCl`, the activation in assay [1] was 1.09%. The compound was classed as inactive in assay [2].

As to `CCCCN(CCO)CCCC`, the activation in assay [1] is -4.1%. The compound was classed as inactive in assay [2].

As for `CCCCCCCCCCCO`, in assay [1], the activation was -0.12%. In addition, the compound was called inactive in assay [2].

For `O=C(O)c1ccc([N+](=O)[O-])cc1`, the activation in assay [1] is -2.8% and 1.45%. For the same compound, the compound was classed as inactive in assay [2].

On to `Cc1cccc2ccccc12`, for which the activation in assay [1] is -0.539%. Besides, in assay [2], the compound was classed as inactive.

Take `O=C(O)c1c(Cl)cccc1Cl`: the activation in assay [1] was 2.87%. Also, the compound was classed as inactive in assay [2].

For `C1CCOC1`, the activation in assay [1] is -4.53%. In assay [2], the compound was classed as inactive.

With `COC(C)=O`, the activation in assay [1] is -0.0908%. Further, the call in assay [2] was inactive.

In the case of `CCCCCCCCCCCCCCCCCCN`, in assay [1], the activation was 1.62%. In assay [2], the compound was called inactive.

As for `Cc1ccccc1C#N`, the activation in assay [1] is -0.262%. The call in assay [2] was inactive.

`C=C(C)C(=O)OCC(C)C`: the activation in assay [1] was -0.219%. For the same compound, the compound was classed as inactive in assay [2].

As to `O=C=NCCCCCCN=C=O`, the activation in assay [1] was 0.566%. Moreover, the compound was called inactive in assay [2].

In the case of `C=CC(C)(O)CC/C=C(\C)CCC=C(C)C` (stereo unspecified), the activation in assay [1] was 0.971%. The compound was called inactive in assay [2].

On to `FB(F)F`, for which the activation in assay [1] was 0.812%. In addition, in assay [2], the compound was classed as inactive.

Consider `O=C(O)c1ccccc1[N+](=O)[O-]`, for which, in assay [1], the activation is -1.37%. Besides, the result in assay [2] was inactive.

With `Cc1ncc[nH]1`, in assay [1], the activation is -1.48%. Also, the call in assay [2] was inactive.

As to `CCCCC/C=C/C=C/C=O`, the activation in assay [1] was 3.19% and -0.429%. For the same compound, in assay [2], the result was inactive.

As to `O=C(O)CCSSCCC(=O)O`, the activation in assay [1] is -1.56%. In assay [2], the call was inactive.
